Results from PubChem BioAssay (NCATS).
“And” between values parts separate entries of the source, which are not always exact repeats. Identical values can stand only once. Results filed as inconclusive are left out. The source made the active and inactive calls. Unless noted, calls come from the whole dose curve; as a rule, active = well fitted curve in the direction sought with a large enough effect; inconclusive = small, poorly fitted or top-dose-only effect, or another doubt; inactive = no such curve, though single readings can be large; an effect the other way counts as inactive or inconclusive.

Columns and labels:
Hek293T = experiment: Primary qHTS to identify gynecologic anti-cancer compounds using libraries of approved drugs and bioactive compounds (AID 1345084); details: Gynecologic cancer cell panel viability, ATPlite luminescence, 48 h, control line for the selectivity index; series mostly up to 57.5 µM; note: % is set by controls: 0 for no effect and ±100 for the full control effect; nearly all actives have a fitted effect of over 55% in size
In short: (§1)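 In this quantitative HTS, cell killing is estimated from loss of ATP-dependent luciferase light. Cells see five compound concentrations over a 48 h exposure.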

JEG-3 = experiment: as above; details: Gynecologic cancer cell panel viability, ATPlite luminescence, 48 h; series mostly up to 57.5 µM
In short: as §1

OV90 = experiment: as above; details: Gynecologic cancer cell panel viability, ATPlite luminescence, 48 h; series mostly up to 57.5 µM
In short: as §1

PA-1 = experiment: as above; details: Gynecologic cancer cell panel viability, ATPlite luminescence, 48 h; series mostly up to 57.5 µM
In short: as §1

SKOV3 = experiment: as above; details: Gynecologic cancer cell panel viability, ATPlite luminescence, 48 h; series mostly up to 57.5 µM
In short: as §1

Tov-21-G = experiment: as above; details: Gynecologic cancer cell panel viability, ATPlite luminescence, 48 h; series mostly up to 57.5 µM
In short: as §1

Tov112D = experiment: as above; details: Gynecologic cancer cell panel viability, ATPlite luminescence, 48 h; series mostly up to 57.5 µM
In short: as §1

[1] = Drug repurposing screens with cells derived from glioblastoma tumor samples (AID 1345199); details: GBM patient neurospheres viability, ATP luminescence, 48 h; note: nearly all actives have a fitted effect of over 40% in size; note: potency is the fitted concentration of half-maximal effect; for activity, negative = cell killing: % is set by controls: 0 for no effect and ±100 for the full control effect
In short: (§2)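 Four patient lines of CD133+ GBM neurospheres were screened at several concentrations; hits were retested in those lines plus three slower-growing GBM lines, using 48-hour treatment and ATP-based viability.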

astro = experiment: as above; details: viability, ATP luminescence, 48 h; series mostly up to 45.9 µM
In short: as §2

[2] = target: Nuclear receptor subfamily 1 group I member 2 (Rattus norvegicus) (UniProt Q9R1A7); experiment: qHTS assay for small molecule activators of the rat pregnane X receptor (rPXR) signaling pathway (AID 651751; call rule not given here; note: 0% is about no effect); details: rPXR reporter cells, luciferase (One-Glo), 24 h
Chain of Nuclear receptor subfamily 1 group I member 2 (Rattus norvegicus) (Q9R1A7 whole entry, looked up): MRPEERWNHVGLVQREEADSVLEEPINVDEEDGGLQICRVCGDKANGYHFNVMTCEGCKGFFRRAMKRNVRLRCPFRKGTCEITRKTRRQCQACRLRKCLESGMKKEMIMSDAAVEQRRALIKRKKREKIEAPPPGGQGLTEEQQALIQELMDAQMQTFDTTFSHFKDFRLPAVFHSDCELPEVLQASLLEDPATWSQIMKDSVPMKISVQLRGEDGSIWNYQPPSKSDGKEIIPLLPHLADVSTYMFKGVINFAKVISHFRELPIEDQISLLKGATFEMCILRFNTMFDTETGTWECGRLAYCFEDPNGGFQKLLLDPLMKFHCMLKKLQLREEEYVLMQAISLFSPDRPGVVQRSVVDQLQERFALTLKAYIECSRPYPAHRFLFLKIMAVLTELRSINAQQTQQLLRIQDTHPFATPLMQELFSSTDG

[3] = qHTS assay for small molecule activators of the human pregnane X receptor (PXR) signaling pathway (AID 720659; call rule not given here; note: 0% is about no effect)
[4] = at 20 µM (top of the series), tumour line C
[5] = at 21.2 µM (top of the series), tumour line B
[6] = at 21.2 µM (top of the series), tumour line D
[7] = at 45.9 µM (top of the series), tumour line B
[8] = at 45.9 µM (top of the series), tumour line D
[9] = at 46 µM (top of the series), tumour line A
[10] = at 46.1 µM (top of the series), tumour line C

COc1ccc2cc([C@H](C)C(=O)O)ccc2c1
inactive: Potency (Hek293T) | Potency (JEG-3) | Potency (OV90) | Potency (PA-1) | Potency (SKOV3) | Potency (Tov-21-G) | Potency (Tov112D) | activity, negative = cell killing [1, 4] -12.8% | activity, negative = cell killing [1, 5] -16.1% | activity, negative = cell killing [1, 6] -8.68% | Potency (astro)

CNC[C@H](O)c1ccc(O)c(O)c1
inactive: Potency (Hek293T) | Potency (JEG-3) | Potency (OV90) | Potency (PA-1) | Potency (SKOV3) | Potency (Tov-21-G) | Potency (Tov112D) | activity, negative = cell killing [1, 7] -6.05% | activity, negative = cell killing [1, 8] -9.08% | activity, negative = cell killing [1, 9] -12.1% | activity, negative = cell killing [1, 10] -9.48% | Potency (astro) | max response [2] 0.58% | outcome [3]

NC(=O)Cc1cccc(C(=O)c2ccccc2)c1N
inactive: Potency (Hek293T) | Potency (JEG-3) | Potency (OV90) | Potency (PA-1) | Potency (SKOV3) | Potency (Tov-21-G) | Potency (Tov112D) | activity, negative = cell killing [1, 7] -10.2% | activity, negative = cell killing [1, 8] -28% | activity, negative = cell killing [1, 10] -24.8% | Potency (astro)

Nc1cccc2c1CN(C1CCC(=O)NC1=O)C2=O (stereo unspecified)
inactive: Potency (Hek293T) | Potency (JEG-3) | Potency (OV90) | Potency (PA-1) | Potency (SKOV3) | Potency (Tov-21-G) | Potency (Tov112D) | activity, negative = cell killing [1, 7] -18.6% | activity, negative = cell killing [1, 8] -1.35% | activity, negative = cell killing [1, 9] -28.8% | activity, negative = cell killing [1, 10] -29.8% | Potency (astro)

CC1=C(C(=O)O)N2C(=O)[C@@H](NC(=O)[C@H](N)C3=CCC=CC3)[C@H]2SC1
inactive: Potency (Hek293T) | Potency (JEG-3) | Potency (OV90) | Potency (PA-1) | Potency (SKOV3) | Potency (Tov-21-G) | Potency (Tov112D) | activity, negative = cell killing [1, 7] -8.4% | activity, negative = cell killing [1, 8] -14.2% | activity, negative = cell killing [1, 10] -3.66% | Potency (astro)

Cc1cc2cc3c(C)cc(=O)oc3c(C)c2o1
inactive: Potency (Hek293T) | Potency (JEG-3) | Potency (OV90) | Potency (PA-1) | Potency (SKOV3) | Potency (Tov-21-G) | Potency (Tov112D) | activity, negative = cell killing [1, 4] -6.21% | activity, negative = cell killing [1, 5] -13.8% | activity, negative = cell killing [1, 6] -30.4% | Potency (astro)

CCCCC(CC)COC(=O)C(C#N)=C(c1ccccc1)c1ccccc1 (stereo unspecified)
inactive: Potency (Hek293T) | Potency (JEG-3) | Potency (OV90) | Potency (PA-1) | Potency (SKOV3) | Potency (Tov-21-G) | Potency (Tov112D) | activity, negative = cell killing [1, 10] -18.1% | Potency (astro)
active: Potency ([1]; tumour line A) 7.08 µM | Potency ([1]; tumour line D) 10 µM

Cc1nc2n(c(=O)c1CCN1CCC(c3noc4cc(F)ccc34)CC1)CCCC2
inactive: Potency (Hek293T) | Potency (JEG-3) | Potency (OV90) | Potency (PA-1) | Potency (SKOV3) | Potency (Tov-21-G) | Potency (Tov112D) | activity, negative = cell killing [1, 7] -28.4% | activity, negative = cell killing [1, 10] -9.67% | Potency (astro)
active: Potency ([1]; tumour line A) 3.55 µM | Potency ([1]; tumour line D) 11.2 µM

Cc1cccc(C)c1OCC(=O)N[C@@H](Cc1ccccc1)[C@@H](O)C[C@H](Cc1ccccc1)NC(=O)[C@H](C(C)C)N1CCCNC1=O
inactive: Potency (Hek293T) | Potency (JEG-3) | Potency (OV90) | Potency (PA-1) | Potency (SKOV3) | Potency (Tov-21-G) | Potency (Tov112D) | activity, negative = cell killing [1, 7] -15.7% | activity, negative = cell killing [1, 8] -27.5% | activity, negative = cell killing [1, 10] -29% | Potency (astro)
active: Potency ([1]; tumour line A) 10 µM

CCN(CCO)CCCC(C)Nc1ccnc2cc(Cl)ccc12 (stereo unspecified)
active: Potency ([1]; tumour line A) 11.2 µM
inactive: activity change, negative = cytotoxicity (Hek293T) 9.38% [at 6.55 µM] and 2.44% [at 6.55 µM] | activity change, negative = cytotoxicity (JEG-3) -0.0768% [at 6.55 µM] and 4.75% [at 6.55 µM] | activity change, negative = cytotoxicity (OV90) -3.69% [at 6.55 µM] | activity change, negative = cytotoxicity (PA-1) 16.5% [at 6.55 µM] and 2.35% [at 6.55 µM] | activity change, negative = cytotoxicity (SKOV3) -2.72% [at 6.55 µM] and 0.445% [at 6.55 µM] | activity change, negative = cytotoxicity (Tov-21-G) 2.96% [at 6.55 µM] and -2.5% [at 6.55 µM] | activity change, negative = cytotoxicity (Tov112D) 10.4% [at 6.55 µM] and 2.64% [at 6.55 µM] | activity, negative = cell killing [1, 7] -10.8% | activity, negative = cell killing [1, 8] -19.9% | activity, negative = cell killing [1, 10] 3.19% | Potency (astro)

Clc1ccc(C(Cn2ccnc2)OCc2c(Cl)cccc2Cl)c(Cl)c1 (stereo unspecified)
inactive: Potency (Hek293T) | Potency (JEG-3) | Potency (OV90) | Potency (PA-1) | Potency (SKOV3) | Potency (Tov-21-G) | Potency (Tov112D) | activity, negative = cell killing [1, 4] -9.14%
active: Potency ([1]; tumour line A) 7.94 µM | Potency ([1]; tumour line D) 7.08 µM

COC(=O)N[C@H](C(=O)N[C@@H](Cc1ccccc1)[C@@H](O)CN(Cc1ccc(-c2ccccn2)cc1)NC(=O)[C@@H](NC(=O)OC)C(C)(C)C)C(C)(C)C
inactive: Potency (Hek293T) | Potency (JEG-3) | Potency (OV90) | Potency (PA-1) | Potency (SKOV3) | Potency (Tov-21-G) | Potency (Tov112D) | activity, negative = cell killing [1, 7] -0.919% | activity, negative = cell killing [1, 8] -29.7% | activity, negative = cell killing [1, 10] 8.04% | Potency (astro)
active: Potency ([1]; tumour line A) 11.2 µM

Clc1ccc(C(Cn2ccnc2)OCc2ccsc2Cl)c(Cl)c1 (stereo unspecified)
inactive: Potency (Hek293T) | Potency (JEG-3) | Potency (OV90) | Potency (PA-1) | Potency (SKOV3) | Potency (Tov-21-G) | Potency (Tov112D)
